The full data set covers some 7,900 targets. This sample favours those with a hit. About 0.6% of all pairs of compound and target were hits. Unmarked numbers belong to inactive results.
Columns and labels:
Experiment in all cases: log2 fold change, soluble protein after heating vs DMSO (PISA); higher = thermal stabilisation; K562 cells, 10 uM, 30 min; active = over 0.2 and 3.5 SD of the protein, either way, in both replicates (recomputed)
bafetinib = compound: Cc1ccc(NC(=O)c2ccc(CN3CC[C@H](N(C)C)C3)c(C(F)(F)F)c2)cc1Nc1nccc(-c2cncnc2)n1 [bafetinib]
Method in brief: (§1)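 For each measurement, 10 μM compound was applied for 30 min to K562 cells at 2×10^6 cells/mL. Aliquots were heated for 3 min across 48°C-58°C, pooled, and extracted in PBS with 0.5% NP-40 at 4°C; the supernatant after 21,000xg for 90 min was soluble protein. This was quantified by TMTpro 16plex LC-MS/MS with channel sums equalised, and thermal stability was reported relative to control samples from duplicates, on a log2 fold-change scale.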

[1] = compound: Cc1cccc(CC(=O)N2CCc3c2ccc(-c2cn(C)c4ncnc(N)c24)c3F)n1
Method in brief: as §1

nilotinib = compound: Cc1cn(-c2cc(NC(=O)c3ccc(C)c(Nc4nccc(-c5cccnc5)n4)c3)cc(C(F)(F)F)c2)cn1 [nilotinib]
Method in brief: as §1

[2] = compound: Cc1nc(Nc2n[nH]c3c2CN(C(=O)N[C@H](CN(C)C)c2ccccc2)C3(C)C)c2sccc2n1
Method in brief: as §1

dasatinib = compound: Cc1nc(Nc2ncc(C(=O)Nc3c(C)cccc3Cl)s2)cc(N2CCN(CCO)CC2)n1 [dasatinib]
Method in brief: as §1

[3] = compound: Cc1ncc(-c2ccnc(Nc3ccc(S(C)(=O)=O)cc3)n2)n1C(C)C
Method in brief: as §1

[4] = compound: Cn1cc(-c2ccc3c(c2)CCN3C(=O)Cc2cccc(C(F)(F)F)c2)c2c(N)ncnc21
Method in brief: as §1

[5] = compound: Cn1cc(-c2ccc3nnc(C(F)(F)c4ccc5ncccc5c4)n3n2)cn1
Method in brief: as §1

tipifarnib = compound: Cn1cncc1[C@@](N)(c1ccc(Cl)cc1)c1ccc2c(c1)c(-c1cccc(Cl)c1)cc(=O)n2C [tipifarnib]
Method in brief: as §1

mubritinib = compound: FC(F)(F)c1ccc(/C=C/c2nc(COc3ccc(CCCCn4ccnn4)cc3)co2)cc1 [mubritinib]
Method in brief: as §1

[6] = compound: NC(=O)Nc1cc(-c2cccc(F)c2)sc1C(=O)N[C@H]1CCCNC1
Method in brief: as §1

[7] = compound: NC(=O)c1cnc(N[C@@H]2CCCC[C@@H]2N)nc1Nc1cccc(-n2nccn2)c1
Method in brief: as §1

[8] = compound: NC1(c2ccc(-c3nc4ccn5c(=O)[nH]nc5c4cc3-c3ccccc3)cc2)CCC1
Method in brief: as §1

[9] = compound: NCC(=O)Nc1ccc(-n2nc(C(F)(F)F)cc2-c2ccc3c(ccc4ccccc43)c2)cc1
Method in brief: as §1

entinostat = compound: Nc1ccccc1NC(=O)c1ccc(CNC(=O)OCc2cccnc2)cc1 [entinostat]
Method in brief: as §1

vorinostat = compound: O=C(CCCCCCC(=O)Nc1ccccc1)NO [vorinostat]
Method in brief: as §1

citarinostat = compound: O=C(CCCCCCNC(=O)c1cnc(N(c2ccccc2)c2ccccc2Cl)nc1)NO [citarinostat]
Method in brief: as §1

silmitasertib = compound: O=C(O)c1ccc2c(c1)nc(Nc1cccc(Cl)c1)c1ccncc12 [silmitasertib]
Method in brief: as §1

[10] = compound: c1cc(OCCN2CCCCC2)cc(-c2n[nH]c3ccc(-c4nnc[nH]4)cc23)c1
Method in brief: as §1

[11] = compound: O=C1NC(=O)C(c2cnc3ccccn23)=C1c1cn2c3c(cc(F)cc13)CN(C(=O)N1CCCCC1)CC2
Method in brief: as §1

Sequence of UniProt Q96DX7 (Q96DX7 whole entry, looked up): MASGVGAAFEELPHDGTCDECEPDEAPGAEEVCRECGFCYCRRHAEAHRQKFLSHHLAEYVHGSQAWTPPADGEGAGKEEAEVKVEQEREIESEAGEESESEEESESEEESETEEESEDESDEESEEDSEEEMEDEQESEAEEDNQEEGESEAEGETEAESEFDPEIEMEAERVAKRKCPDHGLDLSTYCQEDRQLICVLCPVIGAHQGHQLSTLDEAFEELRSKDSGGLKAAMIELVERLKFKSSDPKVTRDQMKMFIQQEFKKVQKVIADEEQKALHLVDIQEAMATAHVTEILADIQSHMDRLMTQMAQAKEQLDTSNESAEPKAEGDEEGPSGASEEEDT
Sequence of UniProt Q86TN4 (Q86TN4 whole entry, looked up): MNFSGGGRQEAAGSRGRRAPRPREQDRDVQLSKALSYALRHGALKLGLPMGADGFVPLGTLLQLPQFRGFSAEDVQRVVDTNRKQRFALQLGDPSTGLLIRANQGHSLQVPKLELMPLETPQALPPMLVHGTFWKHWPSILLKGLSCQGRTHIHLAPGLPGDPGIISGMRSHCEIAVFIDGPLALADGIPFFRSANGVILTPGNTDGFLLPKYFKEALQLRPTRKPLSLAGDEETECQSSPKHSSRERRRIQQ
Sequence of UniProt Q96LJ8 (Q96LJ8 whole entry, looked up): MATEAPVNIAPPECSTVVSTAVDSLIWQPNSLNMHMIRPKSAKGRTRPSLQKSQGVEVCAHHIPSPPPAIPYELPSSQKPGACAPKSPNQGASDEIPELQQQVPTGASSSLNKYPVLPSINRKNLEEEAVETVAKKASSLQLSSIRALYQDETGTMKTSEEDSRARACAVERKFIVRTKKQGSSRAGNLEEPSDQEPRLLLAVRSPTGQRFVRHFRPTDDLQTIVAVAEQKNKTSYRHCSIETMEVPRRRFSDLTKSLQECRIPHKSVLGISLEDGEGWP
Sequence of UniProt Q8N2K1 (Q8N2K1 whole entry, looked up): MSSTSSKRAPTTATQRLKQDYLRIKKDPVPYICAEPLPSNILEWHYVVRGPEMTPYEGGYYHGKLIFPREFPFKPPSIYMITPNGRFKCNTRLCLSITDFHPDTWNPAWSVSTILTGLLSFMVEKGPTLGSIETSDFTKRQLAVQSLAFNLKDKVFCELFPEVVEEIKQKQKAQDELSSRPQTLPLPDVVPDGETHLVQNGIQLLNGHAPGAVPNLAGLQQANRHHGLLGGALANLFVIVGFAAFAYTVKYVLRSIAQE
Sequence of UniProt Q8TBZ6 (Q8TBZ6 whole entry, looked up): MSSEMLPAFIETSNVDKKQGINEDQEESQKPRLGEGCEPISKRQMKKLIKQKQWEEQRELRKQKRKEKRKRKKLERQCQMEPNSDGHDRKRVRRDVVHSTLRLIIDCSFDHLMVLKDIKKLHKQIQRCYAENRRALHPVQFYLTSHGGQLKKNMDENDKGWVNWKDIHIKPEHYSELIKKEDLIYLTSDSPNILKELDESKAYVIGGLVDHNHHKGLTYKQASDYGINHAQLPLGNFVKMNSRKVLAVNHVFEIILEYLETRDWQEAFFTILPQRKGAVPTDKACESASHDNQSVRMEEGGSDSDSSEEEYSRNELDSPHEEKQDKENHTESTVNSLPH
Sequence of UniProt Q5U3C3 (Q5U3C3 whole entry, looked up): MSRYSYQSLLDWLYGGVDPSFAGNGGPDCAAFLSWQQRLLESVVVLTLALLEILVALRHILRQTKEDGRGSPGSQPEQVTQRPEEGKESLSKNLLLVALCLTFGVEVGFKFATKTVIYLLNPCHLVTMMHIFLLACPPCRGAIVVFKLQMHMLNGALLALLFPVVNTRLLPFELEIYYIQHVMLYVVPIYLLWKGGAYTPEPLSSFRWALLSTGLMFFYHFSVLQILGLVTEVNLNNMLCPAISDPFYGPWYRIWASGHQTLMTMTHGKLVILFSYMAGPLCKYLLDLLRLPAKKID
Sequence of UniProt Q6ZVM7 (Q6ZVM7 whole entry, looked up): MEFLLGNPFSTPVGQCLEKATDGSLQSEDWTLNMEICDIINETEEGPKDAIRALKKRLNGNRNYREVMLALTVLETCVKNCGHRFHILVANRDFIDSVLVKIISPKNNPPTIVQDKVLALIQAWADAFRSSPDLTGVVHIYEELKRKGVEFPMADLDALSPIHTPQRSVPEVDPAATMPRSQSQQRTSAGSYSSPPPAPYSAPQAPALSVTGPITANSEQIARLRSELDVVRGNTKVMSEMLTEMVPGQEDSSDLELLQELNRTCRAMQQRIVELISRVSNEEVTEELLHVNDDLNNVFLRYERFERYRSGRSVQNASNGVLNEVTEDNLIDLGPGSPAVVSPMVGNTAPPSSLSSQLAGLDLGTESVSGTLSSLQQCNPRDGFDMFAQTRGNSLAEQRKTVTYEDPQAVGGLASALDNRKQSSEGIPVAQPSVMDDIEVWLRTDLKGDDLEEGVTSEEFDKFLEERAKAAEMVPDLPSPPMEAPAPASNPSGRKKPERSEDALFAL
Sequence of UniProt P57081 (P57081 whole entry, looked up): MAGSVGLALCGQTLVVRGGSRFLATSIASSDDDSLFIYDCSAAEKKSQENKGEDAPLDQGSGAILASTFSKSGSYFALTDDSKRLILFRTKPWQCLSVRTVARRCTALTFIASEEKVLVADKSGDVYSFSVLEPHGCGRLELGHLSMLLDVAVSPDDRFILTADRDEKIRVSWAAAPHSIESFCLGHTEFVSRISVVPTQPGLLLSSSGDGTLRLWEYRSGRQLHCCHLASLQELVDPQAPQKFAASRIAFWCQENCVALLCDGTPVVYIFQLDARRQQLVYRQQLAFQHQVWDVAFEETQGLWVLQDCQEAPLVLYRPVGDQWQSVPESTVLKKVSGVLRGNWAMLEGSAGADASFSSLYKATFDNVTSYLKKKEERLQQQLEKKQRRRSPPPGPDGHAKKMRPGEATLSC
Sequence of UniProt P30291 (P30291 whole entry, looked up): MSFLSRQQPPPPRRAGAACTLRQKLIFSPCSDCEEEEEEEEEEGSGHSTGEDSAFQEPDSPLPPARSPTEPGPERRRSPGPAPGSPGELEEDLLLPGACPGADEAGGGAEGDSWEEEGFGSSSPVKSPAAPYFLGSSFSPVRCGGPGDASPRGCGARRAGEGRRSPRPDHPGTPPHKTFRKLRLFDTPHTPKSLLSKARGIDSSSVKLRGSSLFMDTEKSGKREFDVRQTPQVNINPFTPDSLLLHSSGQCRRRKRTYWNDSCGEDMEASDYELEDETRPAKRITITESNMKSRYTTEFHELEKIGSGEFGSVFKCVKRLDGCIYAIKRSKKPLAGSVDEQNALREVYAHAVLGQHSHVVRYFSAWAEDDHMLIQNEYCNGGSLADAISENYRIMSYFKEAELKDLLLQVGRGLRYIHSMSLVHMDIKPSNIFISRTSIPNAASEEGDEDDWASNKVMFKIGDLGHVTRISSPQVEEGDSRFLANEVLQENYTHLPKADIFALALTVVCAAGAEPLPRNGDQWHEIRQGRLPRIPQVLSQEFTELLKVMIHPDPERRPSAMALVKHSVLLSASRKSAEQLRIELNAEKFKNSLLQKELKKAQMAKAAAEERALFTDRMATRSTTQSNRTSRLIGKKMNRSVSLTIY
Sequence of UniProt Q15906 (Q15906 whole entry, looked up): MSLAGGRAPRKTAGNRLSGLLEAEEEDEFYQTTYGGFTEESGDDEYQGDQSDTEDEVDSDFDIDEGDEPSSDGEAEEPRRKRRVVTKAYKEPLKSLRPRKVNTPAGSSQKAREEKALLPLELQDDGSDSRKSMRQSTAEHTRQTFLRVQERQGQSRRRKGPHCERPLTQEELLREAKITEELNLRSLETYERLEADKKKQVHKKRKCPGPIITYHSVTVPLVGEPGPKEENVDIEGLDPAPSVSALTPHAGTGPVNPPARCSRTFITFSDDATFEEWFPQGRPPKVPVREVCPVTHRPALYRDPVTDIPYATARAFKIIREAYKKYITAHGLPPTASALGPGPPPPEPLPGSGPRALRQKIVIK
Sequence of UniProt Q9C035 (Q9C035 whole entry, looked up): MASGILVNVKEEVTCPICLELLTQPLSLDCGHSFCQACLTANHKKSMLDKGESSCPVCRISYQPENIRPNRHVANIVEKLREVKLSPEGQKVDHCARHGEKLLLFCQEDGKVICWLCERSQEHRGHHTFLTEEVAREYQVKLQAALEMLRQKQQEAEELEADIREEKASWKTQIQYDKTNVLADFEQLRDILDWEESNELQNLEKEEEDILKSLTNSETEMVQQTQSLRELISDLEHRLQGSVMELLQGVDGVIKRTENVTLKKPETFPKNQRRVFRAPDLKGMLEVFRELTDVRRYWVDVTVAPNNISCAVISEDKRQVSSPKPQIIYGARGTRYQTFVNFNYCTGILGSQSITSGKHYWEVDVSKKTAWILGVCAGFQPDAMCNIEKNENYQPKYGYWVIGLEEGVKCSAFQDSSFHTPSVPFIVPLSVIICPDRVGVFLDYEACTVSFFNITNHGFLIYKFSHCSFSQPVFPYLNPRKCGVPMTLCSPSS
Sequence of UniProt Q9NQZ2 (Q9NQZ2 whole entry, looked up): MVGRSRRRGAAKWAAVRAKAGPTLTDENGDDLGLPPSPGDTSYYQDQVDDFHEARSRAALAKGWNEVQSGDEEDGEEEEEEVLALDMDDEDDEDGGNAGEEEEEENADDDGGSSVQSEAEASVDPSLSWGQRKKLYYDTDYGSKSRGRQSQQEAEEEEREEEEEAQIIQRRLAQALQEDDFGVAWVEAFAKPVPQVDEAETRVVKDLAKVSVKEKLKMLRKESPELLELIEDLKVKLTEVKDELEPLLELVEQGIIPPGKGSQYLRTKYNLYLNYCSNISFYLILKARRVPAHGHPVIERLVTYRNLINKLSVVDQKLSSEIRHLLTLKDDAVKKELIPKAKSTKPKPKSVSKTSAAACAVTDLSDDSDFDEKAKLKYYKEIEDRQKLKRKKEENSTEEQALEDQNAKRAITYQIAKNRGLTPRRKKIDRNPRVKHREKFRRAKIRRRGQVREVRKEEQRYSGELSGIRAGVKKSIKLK
Sequence of UniProt Q9BQB6 (Q9BQB6 whole entry, looked up): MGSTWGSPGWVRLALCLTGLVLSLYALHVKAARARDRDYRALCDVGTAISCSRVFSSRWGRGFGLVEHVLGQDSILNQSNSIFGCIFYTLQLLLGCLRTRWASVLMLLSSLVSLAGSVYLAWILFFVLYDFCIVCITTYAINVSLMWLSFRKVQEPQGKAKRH

Row | Target | log2 fold change (bafetinib) | log2 fold change [1] | log2 fold change (nilotinib) | log2 fold change [2] | log2 fold change (dasatinib) | log2 fold change [3] | log2 fold change [4] | log2 fold change [5] | log2 fold change (tipifarnib) | log2 fold change (mubritinib) | log2 fold change [6] | log2 fold change [7] | log2 fold change [8] | log2 fold change [9] | log2 fold change (entinostat) | log2 fold change (vorinostat) | log2 fold change (citarinostat) | log2 fold change (silmitasertib) | log2 fold change [10] | log2 fold change [11]
1 | VKORC1 (UniProt Q9BQB6) | -0.062 | 0.045 | -0.008 | 0.013 | -0.049 | -0.013 | 0.105 | 0.081 | 0 | 0.035 | -0.006 | 0 | -0.054 | -0.114 | 0.025 | -0.034 | 0.001 | -0.023 | 0.073 | 
2 | TRMT10A (UniProt Q8TBZ6) | 0.006 | -0.022 | 0.005 | -0.018 | -0.059 | -0.002 | 0.104 | 0.008 | -0.022 | 0.05 | 0.015 | -0.005 | -0.075 | -0.109 | -0.039 | -0.003 | -0.013 | -0.023 | -0.02 | 0.007
3 | WDR61 (UniProt Q9GZS3) | -0.01 | -0.033 | -0.018 | 0.029 | 0.007 | -0.075 | 0.023 | 0.012 | -0.01 | 0.075 | -0.013 | -0.058 | -0.102 | -0.069 | -0.052 | 0 | 0.028 | -0.005 | -0.057 | -0.045
4 | TRIM44 (UniProt Q96DX7) | -0.033 | -0.01 | -0.024 | -0.023 | -0.029 | 0.026 | 0.002 | 0.051 | -0.041 | 0.065 | 0 | -0.037 | -0.048 | 0.02 | -0.048 | 0.015 | 0.008 | 0.045 | -0.083 | 
5 | WEE1 (UniProt P30291) | -0.152 | -0.062 | 0.182 | -0.905 (active) | 0.805 (active) | 0.311 | -0.043 | -0.037 | -0.037 | 0.394 | -0.455 | 0.205 | 0.04 | -0.045 | 0.47 | 0.05 |  | -0.122 |  | 0.089
6 | WDR4 (UniProt P57081) | 0.455 (active) | -0.06 | 0.009 | 0.005 | -0.013 | -0.003 | 0.068 | -0.061 | -0.132 | 0.031 | -0.094 | 0.021 | -0.089 | -0.003 | -0.04 | -0.009 | 0.046 | -0.038 | -0.011 | -0.161
7 | UBXN10 (UniProt Q96LJ8) | 0.002 | -0.266 | -0.085 | 0.141 | -0.032 | -0.098 | -0.075 | 0.021 | 0.01 | 0.067 | 0.062 |  | 0.102 | -0.426 (active) | -0.069 | 0.136 | -0.121 | -0.006 | 0.037 | -0.031
8 | TMEM164 (UniProt Q5U3C3) | -0.097 | -0.155 | 0.023 | -0.021 | 0.048 | 0.037 | 0.002 |  | 0.059 | -0.067 | 0.129 | -0.138 | -0.006 | -0.248 | -0.112 | 0.139 | 0.087 | 0.01 | -0.268 | -0.004
9 | UBE2J2 isoform 3 (UniProt Q8N2K1) | 0.037 | -0.12 |  |  | -0.154 |  | 0.013 |  | 0.041 |  | -0.072 | 0.028 |  | 0.213 | -0.067 | 0.156 | 0.1 |  | -0.039 | -0.299
10 | WARS1 (UniProt G3V227) | 0 |  |  |  | -0.164 |  | -0.42 |  |  |  |  | 0.045 |  | -0.115 |  |  |  |  |  | -0.084
11 | TOM1L2 (UniProt Q6ZVM7) |  |  | -0.047 | -0.127 | -0.091 | -0.125 | 0.028 |  |  |  | 0.089 | -0.136 |  | -0.098 | 0.036 |  |  |  |  | -0.043
12 | VDAC1 (UniProt C9JI87) | -0.152 |  | -0.009 | -0.048 | 0.277 | -0.106 | -0.16 | 0.22 | 0.242 | 0.133 | -0.145 | -0.166 | -0.065 |  | -0.158 |  | -0.153 | 0.024 | 0.044 | -0.09
13 | TUBA4A (UniProt C9JJQ8) | 0.116 |  |  |  | -0.082 |  | 0.012 |  | 0.047 |  | -0.035 |  |  | 0.053 | 0.093 |  | 0.039 |  | 0.206 | 
14 | WDR46, A0A0G2JJL1 | 0.339 |  | -0.094 | 0.202 | 0.381 | 0.105 |  |  | 0.171 | -0.051 | 0.222 |  | 0.515 | 0.146 | -0.113 |  | -0.163 | 0.247 | 0.013 | 0.284
15 | VPS72 isoform 2 (UniProt Q15906) | -0.064 |  | 0.086 | 0.02 | 0.044 | -0.024 | -0.052 | 0.08 | 0.074 | 0.009 | 0.092 | -0.226 | -0.117 | 0.037 | -0.032 |  | 0.102 | 0.199 | -0.116 | -0.157
16 | WDR4 isoform 3 (UniProt P57081) | 0.125 | 0.057 |  |  |  |  |  |  |  |  | -0.103 |  |  |  | -0.02 | -0.118 |  |  |  | -0.135
17 | WARS1 (UniProt G3V3P2) | -0.076 |  |  |  |  |  |  |  |  |  | -0.196 |  |  |  | -0.074 |  |  |  |  | 
18 | XAB2 (UniProt Q9HCS7) |  |  |  |  | -0.092 |  |  | 0.125 |  | -0.151 |  |  | 0.011 |  |  |  |  | 0.038 |  | 0.298
19 | WARS1 (UniProt G3V339) |  |  |  |  |  |  |  |  |  |  |  |  |  |  |  |  |  |  |  | -0.387
20 | TRPT1 isoform 4 (UniProt Q86TN4) |  |  |  |  |  |  |  | -0.011 |  | 0.041 | 0.037 | 0.235 | 0 |  | 0.123 |  | 0.029 | 0.059 | -0.025 | 
21 | TRIM5 (UniProt Q9C035) |  |  |  |  | -0.088 |  | 0.013 | 0.133 |  |  | -0.219 | -0.085 |  | -0.006 | 0.137 |  |  |  |  | 0.024
22 | UTP3 (UniProt Q9NQZ2) | 0.689 (active) | -0.048 |  |  | 0.168 |  | -0.208 | -0.132 | 0.212 | -0.228 | 0.093 | 0.074 | 0.286 | 0.087 | -0.019 | -0.06 | -0.107 | 0.095 | -0.41 | 0.103
23 | UBA52 (UniProt P62987) | 0.285 | -0.001 |  |  |  |  | -0.343 | -0.16 | 0.247 | -0.115 | 0.067 | 0.158 | 0.366 | 0.178 | 0 | 0.029 | -0.112 | 0.158 | -0.216 | 0.246
